{"source": "PubChem BioAssay (NCATS)", "note": "Values joined by “and” are separate entries in the source; they are usually repeats but may differ in a detail not shown here. Equal values may be shown once. A number with no mark means an inactive call. Inconclusive results are not listed. Active and inactive are the calls of the source. Calls come from the whole dose curve; as a rule, active = well fitted curve in the direction sought with a large enough effect; inconclusive = small, poorly fitted or top-dose-only effect, or another doubt; inactive = no such curve, though single readings can be large; an effect the other way counts as inactive or inconclusive.", "data": [{"target": "Muscarinic acetylcholine receptor M1 (Rattus norvegicus) (UniProt P08482)", "sequence (P08482 whole entry, looked up)": "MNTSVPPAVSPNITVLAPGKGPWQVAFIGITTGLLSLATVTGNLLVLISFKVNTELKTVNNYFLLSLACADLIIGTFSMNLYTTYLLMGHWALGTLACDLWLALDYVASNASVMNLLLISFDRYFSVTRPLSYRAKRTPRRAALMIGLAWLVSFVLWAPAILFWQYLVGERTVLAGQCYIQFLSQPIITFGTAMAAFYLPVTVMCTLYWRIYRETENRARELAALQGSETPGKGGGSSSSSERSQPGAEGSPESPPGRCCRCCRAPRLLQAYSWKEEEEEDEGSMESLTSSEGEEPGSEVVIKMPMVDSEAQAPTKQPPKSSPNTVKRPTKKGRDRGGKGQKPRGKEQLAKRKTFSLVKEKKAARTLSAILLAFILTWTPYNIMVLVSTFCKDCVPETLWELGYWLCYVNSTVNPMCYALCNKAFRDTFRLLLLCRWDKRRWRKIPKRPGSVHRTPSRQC", "assay": "qHTS Assay for Antagonists of Acetylcholine Muscarinic M1 Receptor: Kinetic Measurement of Intracellular Calcium Response (AID 943); note: nearly all actives have a fitted effect of over 75% in size; note: potency is the fitted concentration of half-maximal effect;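 for activity change, negative = inhibition: Fluo-4 calcium signal as peak divided by basal fluorescence over 4 min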", "conditions": "M1-expressing cells, kinetic intracellular calcium fluorescence; series mostly up to 35.3 µM; activity change, negative = inhibition: at the top concentration", "method_in_brief": "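Rat M1-CHO cells, 2000/well, overnight → Fluo-4 no-wash dye with probenecid, 1 h 37C → compound 10 min, room temp → basal read 6 s → carbachol EC80 (100 nM) → 4 min kinetic read; peak/basal.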", "units": {"activity change, negative = inhibition": "%"}, "values": [{"smiles": "NCc1cc(=O)[nH]o1", "activity change, negative = inhibition": 160}, {"smiles": "C[C@@H]1O[C@H](C[N+](C)(C)C)C[C@H]1O", "activity change, negative = inhibition": 20.8}, {"smiles": "CC(=O)NCCc1c[nH]c2ccccc12", "activity change, negative = inhibition": -7.3}, {"smiles": "O=C1CCCN1CC#CCN1CCCC1", "activity change, negative = inhibition": -2.68}, {"smiles": "NCCc1c[nH]c2ccccc12", "activity change, negative = inhibition": -31.5}, {"smiles": "CCCN(CCC)[C@@H]1CCc2ccc(O)cc2C1", "Potency": "5.01 µM (active) and 282 nM (active)"}, {"smiles": "NC(N)=NOCCC(N)C(=O)O", "note": "(stereo not drawn)", "activity change, negative = inhibition": -19.4}, {"smiles": "CNCCc1c[nH]c2ccc(O)cc12", "activity change, negative = inhibition": -32.1}, {"smiles": "COc1ccc2c(c[n+](C)c3c4cc5c(cc4ccc23)OCO5)c1OC", "activity change, negative = inhibition": -17.8}, {"smiles": "NC(=NCCC[C@H](N)C(=O)O)N[N+](=O)[O-]", "activity change, negative = inhibition": -31.9}, {"smiles": "Cn1cnc(CCN)c1", "activity change, negative = inhibition": -44.1}]}, {"target": "Muscarinic acetylcholine receptor M1 (Rattus norvegicus) (UniProt P08482)", "assay": "qHTS Assay for Antagonists of Acetylcholine Muscarinic M1 Receptor: Measurement of IP-One Response (AID 944); note: nearly all actives have a fitted effect of over 75% in size; note: potency is the fitted concentration of half-maximal effect", "conditions": "CHO-M1 cells, IP-One HTRF, antagonist mode; series mostly up to 46.1 µM; activity change, negative = inhibition: at the top concentration", "method_in_brief": "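M1-CHO (rat), 2000 cells/well, overnight recovery; cpd 10 min; carbachol EC80 (200 nM), 30 min, HEPES buffer + 50 mM LiCl pH 7.4; IP-One HTRF, Ex 337, Em 620/665 nm.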", "units": {"activity change, negative = inhibition": "%"}, "values": [{"smiles": "NCc1cc(=O)[nH]o1", "activity change, negative = inhibition": -10.9}, {"smiles": "Clc1cnc(Oc2ccc(Oc3ncc(Cl)cc3Cl)cc2)c(Cl)c1", "activity change, negative = inhibition": -3.93}, {"smiles": "C[C@@H]1O[C@H](C[N+](C)(C)C)C[C@H]1O", "activity change, negative = inhibition": 23.3}, {"smiles": "CC(=O)NCCc1c[nH]c2ccccc12", "activity change, negative = inhibition": -7.27}, {"smiles": "O=C(O)CC[N+](=O)[O-]", "activity change, negative = inhibition": -23.8}, {"smiles": "O=C1CCCN1CC#CCN1CCCC1", "activity change, negative = inhibition": 11.9}, {"smiles": "NCCc1c[nH]c2ccccc12", "activity change, negative = inhibition": -11.2}, {"smiles": "CCCN(CCC)[C@@H]1CCc2ccc(O)cc2C1", "Potency": "5.01 µM (active) and 3.98 µM (active)"}, {"smiles": "O=C(O)Cc1cnc[nH]1", "activity change, negative = inhibition": -40.5}, {"smiles": "CC1=NN=C(c2ccc(N)cc2)c2cc3c(cc2C1)OCO3", "activity change, negative = inhibition": -28.7}, {"smiles": "CNCCc1c[nH]c2ccc(O)cc12", "activity change, negative = inhibition": -23.4}, {"smiles": "CCCN1CCO[C@@H]2c3cc(O)ccc3OC[C@H]21", "activity change, negative = inhibition": -20.6}, {"smiles": "COc1ccc2c(c[n+](C)c3c4cc5c(cc4ccc23)OCO5)c1OC", "Potency": "35.5 µM (active)"}, {"smiles": "Cc1nccc2c1[nH]c1ccccc12", "activity change, negative = inhibition": -38.4}, {"smiles": "CCCN1CCC[C@H](c2cccc(O)c2)C1", "activity change, negative = inhibition": -42.5}, {"smiles": "NC(=NCCC[C@H](N)C(=O)O)N[N+](=O)[O-]", "activity change, negative = inhibition": -39.8}, {"smiles": "Cn1cnc(CCN)c1", "activity change, negative = inhibition": -31.8}]}, {"target": "Pyruvate kinase (Leishmania mexicana) (UniProt Q27686)", "sequence (Q27686 2-499 E452W)": "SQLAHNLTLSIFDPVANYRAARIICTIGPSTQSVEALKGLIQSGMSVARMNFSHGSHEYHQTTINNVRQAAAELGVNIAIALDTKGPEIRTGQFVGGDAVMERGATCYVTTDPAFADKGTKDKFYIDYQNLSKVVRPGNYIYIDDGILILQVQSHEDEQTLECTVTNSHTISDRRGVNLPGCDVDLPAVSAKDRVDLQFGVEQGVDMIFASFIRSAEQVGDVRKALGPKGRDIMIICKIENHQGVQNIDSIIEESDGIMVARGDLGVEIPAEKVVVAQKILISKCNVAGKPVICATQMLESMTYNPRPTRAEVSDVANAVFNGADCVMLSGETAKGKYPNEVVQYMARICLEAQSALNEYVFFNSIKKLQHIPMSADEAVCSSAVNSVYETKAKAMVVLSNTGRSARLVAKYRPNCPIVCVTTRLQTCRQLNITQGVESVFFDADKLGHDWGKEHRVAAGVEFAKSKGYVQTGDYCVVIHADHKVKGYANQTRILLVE", "assay": "qHTS Validation Assay for Inhibitors of Leishmania Mexicana Pyruvate Kinase (AID 945);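 note: 0% = DMSO only neutral control wells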", "conditions": "purified L. mexicana pyruvate kinase, enzyme activity, E451W mutant enzyme; series mostly up to 57.5 µM; activity change, negative = inhibition: at the top concentration", "method_in_brief": "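Read-out: luminescence from PKLight stop/detection reagent, data normalized to DMSO. Reaction: 0.2 nM E451W LmPYK, 0.5 mM PEP, 0.1 mM ADP, pH 7.2, 1 h room temperature.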", "units": {"activity change, negative = inhibition": "%"}, "values": [{"smiles": "NCc1cc(=O)[nH]o1", "activity change, negative = inhibition": 15.6}, {"smiles": "Clc1cnc(Oc2ccc(Oc3ncc(Cl)cc3Cl)cc2)c(Cl)c1", "activity change, negative = inhibition": 6.28}, {"smiles": "C[C@@H]1O[C@H](C[N+](C)(C)C)C[C@H]1O", "activity change, negative = inhibition": 10.9}, {"smiles": "CC(=O)NCCc1c[nH]c2ccccc12", "activity change, negative = inhibition": -12.6}, {"smiles": "O=C(O)CC[N+](=O)[O-]", "activity change, negative = inhibition": -9.21}, {"smiles": "CC(C)Oc1cccnc1N(C)C1CCN(Cc2ccccc2)CC1", "activity change, negative = inhibition": -5.03}, {"smiles": "O=C1CCCN1CC#CCN1CCCC1", "activity change, negative = inhibition": 6.4}, {"smiles": "NCCc1c[nH]c2ccccc12", "activity change, negative = inhibition": -2.58}, {"smiles": "CCCN(CCC)[C@@H]1CCc2ccc(O)cc2C1", "outcome": "inactive"}, {"smiles": "O=C(O)Cc1cnc[nH]1", "activity change, negative = inhibition": 4.28}, {"smiles": "CC[C@@]1(O)C(=O)OCc2c1cc1n(c2=O)Cc2cc3ccccc3nc2-1", "activity change, negative = inhibition": -10.6}, {"smiles": "CC1=NN=C(c2ccc(N)cc2)c2cc3c(cc2C1)OCO3", "activity change, negative = inhibition": -4.7}, {"smiles": "NC(N)=NOCCC(N)C(=O)O", "note": "(stereo not drawn)", "activity change, negative = inhibition": -11}, {"smiles": "NCCc1c[nH]c2ccc(O)cc12", "activity change, negative = inhibition": -4.53}, {"smiles": "CNCCc1c[nH]c2ccc(O)cc12", "activity change, negative = inhibition": 17}, {"smiles": "CCCN1CCO[C@@H]2c3cc(O)ccc3OC[C@H]21", "outcome": "inactive"}, {"smiles": "COc1ccc2c(c[n+](C)c3c4cc5c(cc4ccc23)OCO5)c1OC", "activity change, negative = inhibition": -15.8}, {"smiles": "Cc1nccc2c1[nH]c1ccccc12", "activity change, negative = inhibition": -1.23}, {"smiles": "CCCN1CCC[C@H](c2cccc(O)c2)C1", "outcome": "inactive"}, {"smiles": "C[C@]12N[C@H](Cc3ccccc31)c1ccccc12", "outcome": "inactive"}, {"smiles": "NC(=NCCC[C@H](N)C(=O)O)N[N+](=O)[O-]", "activity change, negative = inhibition": 8.71}, {"smiles": "Cn1cnc(CCN)c1", "activity change, negative = inhibition": 11.5}]}, {"tested_on": "not listed separately", "assay": "MultiTox-Fluor Cytotoxicity Assay - LYMP1-001 - Dead Cells (AID 946)", "conditions": "LYMP1-001 lymphoblastoid cells, dead-cell protease fluorescence; series mostly up to 92.2 µM; cytotoxicity (dead cells): at the top concentration", "method_in_brief": "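Cytotoxicity as increased dead-cell protease fluorescence (bis-AAF-R110, 485/520 nm), read 60 min after MultiTox-Fluor reagent. Human lymphoblastoid line exposed 16 h; Hill-fitted AC50, with DMSO as 0% and 15 uM tetraoctylammonium bromide as 100%.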", "units": {"cytotoxicity (dead cells)": "%"}, "values": [{"smiles": "COc1ccc(C(c2ccc(OC)cc2)C(Cl)(Cl)Cl)cc1", "outcome": "inactive"}, {"smiles": "COC(C)(C)CCCC(C)C/C=C/C(C)=C/C(=O)OC(C)C", "note": "(stereo not drawn)", "cytotoxicity (dead cells)": 14.2}, {"smiles": "Cc1cc(O)ccc1Cl", "cytotoxicity (dead cells)": -7.08}]}]}
